Test results from the supplement of paper PMC12067093, “Discovery and optimisation of a covalent ligand for TRIM25 and its application to targeted protein ubiquitination” (Chemical Science, 2025).
Targets with the largest changes are over-represented here; the source holds about 21,000 in all.

What was measured:
compound 10 = compound: Cc1cc(ccc1-c1ccccc1)C(=O)N1CCCN(CC1)C(=O)CCl [compound 10]; test: probe-labelled cysteine peptide fold change vs DMSO (competition) (log2 fold change); higher = less target engagement (more negative = stronger competition); settings: THP-1, incubation time: 4 h
[1] = compound: CC1Cc2ccccc2N1C(=O)C1CCCN(C1)C(=O)CCl (mixture of isomers) [TRIM25 ligand 11 (diastereomer mixture)]; test: as above; settings: THP-1, incubation time: 4 h

UniProt P25490, sequence (P25490 whole entry, looked up): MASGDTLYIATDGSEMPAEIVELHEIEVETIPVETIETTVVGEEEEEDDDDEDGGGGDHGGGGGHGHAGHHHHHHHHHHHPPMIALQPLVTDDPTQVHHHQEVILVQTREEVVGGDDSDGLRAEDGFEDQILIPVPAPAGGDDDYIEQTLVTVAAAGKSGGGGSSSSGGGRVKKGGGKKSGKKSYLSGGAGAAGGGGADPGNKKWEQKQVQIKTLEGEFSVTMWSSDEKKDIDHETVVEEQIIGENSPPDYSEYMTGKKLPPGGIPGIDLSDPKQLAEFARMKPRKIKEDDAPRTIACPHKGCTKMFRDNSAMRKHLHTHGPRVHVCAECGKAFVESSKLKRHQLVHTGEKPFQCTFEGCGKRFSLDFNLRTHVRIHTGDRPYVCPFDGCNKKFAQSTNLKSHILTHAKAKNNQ
UniProt Q6DD87, sequence (Q6DD87 whole entry, looked up): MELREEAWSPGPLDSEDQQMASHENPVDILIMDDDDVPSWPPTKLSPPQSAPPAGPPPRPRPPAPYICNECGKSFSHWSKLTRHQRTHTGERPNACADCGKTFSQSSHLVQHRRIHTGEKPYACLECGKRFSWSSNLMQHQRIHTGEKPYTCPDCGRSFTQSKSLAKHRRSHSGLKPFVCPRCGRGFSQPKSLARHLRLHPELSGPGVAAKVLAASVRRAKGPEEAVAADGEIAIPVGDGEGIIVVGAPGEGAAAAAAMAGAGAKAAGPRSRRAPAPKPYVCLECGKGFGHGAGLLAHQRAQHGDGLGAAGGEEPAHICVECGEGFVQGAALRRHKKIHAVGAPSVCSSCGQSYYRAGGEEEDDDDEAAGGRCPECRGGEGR
UniProt O95218, sequence (O95218 whole entry, looked up): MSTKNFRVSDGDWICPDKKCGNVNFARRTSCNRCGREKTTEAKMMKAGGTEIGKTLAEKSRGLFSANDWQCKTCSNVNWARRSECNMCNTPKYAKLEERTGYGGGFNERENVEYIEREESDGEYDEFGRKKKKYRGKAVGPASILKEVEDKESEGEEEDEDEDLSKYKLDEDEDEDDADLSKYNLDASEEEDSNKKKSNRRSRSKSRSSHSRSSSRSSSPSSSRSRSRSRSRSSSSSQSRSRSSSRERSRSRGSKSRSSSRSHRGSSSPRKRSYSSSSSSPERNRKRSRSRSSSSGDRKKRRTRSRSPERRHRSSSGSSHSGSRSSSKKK
UniProt Q8TF39, sequence (Q8TF39 whole entry): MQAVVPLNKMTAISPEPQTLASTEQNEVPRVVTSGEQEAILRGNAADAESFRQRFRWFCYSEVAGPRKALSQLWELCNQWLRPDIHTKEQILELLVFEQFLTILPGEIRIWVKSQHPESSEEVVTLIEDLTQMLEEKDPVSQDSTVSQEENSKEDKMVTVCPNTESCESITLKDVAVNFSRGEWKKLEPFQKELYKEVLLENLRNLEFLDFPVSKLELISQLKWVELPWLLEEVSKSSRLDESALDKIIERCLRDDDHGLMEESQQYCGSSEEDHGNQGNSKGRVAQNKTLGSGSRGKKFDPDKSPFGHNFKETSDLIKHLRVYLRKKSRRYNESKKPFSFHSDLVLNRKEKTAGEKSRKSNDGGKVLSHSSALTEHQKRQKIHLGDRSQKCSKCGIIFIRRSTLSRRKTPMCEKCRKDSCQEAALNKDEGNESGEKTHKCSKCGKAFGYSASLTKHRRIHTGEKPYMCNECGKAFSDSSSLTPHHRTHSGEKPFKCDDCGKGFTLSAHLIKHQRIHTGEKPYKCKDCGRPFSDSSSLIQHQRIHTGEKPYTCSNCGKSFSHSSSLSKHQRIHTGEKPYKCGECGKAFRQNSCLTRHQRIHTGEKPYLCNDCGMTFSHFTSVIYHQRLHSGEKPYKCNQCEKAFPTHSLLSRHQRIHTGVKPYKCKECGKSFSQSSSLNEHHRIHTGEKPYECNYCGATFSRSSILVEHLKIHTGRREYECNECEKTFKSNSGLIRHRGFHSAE
UniProt Q9C0E2, sequence (Q9C0E2 whole entry, looked up): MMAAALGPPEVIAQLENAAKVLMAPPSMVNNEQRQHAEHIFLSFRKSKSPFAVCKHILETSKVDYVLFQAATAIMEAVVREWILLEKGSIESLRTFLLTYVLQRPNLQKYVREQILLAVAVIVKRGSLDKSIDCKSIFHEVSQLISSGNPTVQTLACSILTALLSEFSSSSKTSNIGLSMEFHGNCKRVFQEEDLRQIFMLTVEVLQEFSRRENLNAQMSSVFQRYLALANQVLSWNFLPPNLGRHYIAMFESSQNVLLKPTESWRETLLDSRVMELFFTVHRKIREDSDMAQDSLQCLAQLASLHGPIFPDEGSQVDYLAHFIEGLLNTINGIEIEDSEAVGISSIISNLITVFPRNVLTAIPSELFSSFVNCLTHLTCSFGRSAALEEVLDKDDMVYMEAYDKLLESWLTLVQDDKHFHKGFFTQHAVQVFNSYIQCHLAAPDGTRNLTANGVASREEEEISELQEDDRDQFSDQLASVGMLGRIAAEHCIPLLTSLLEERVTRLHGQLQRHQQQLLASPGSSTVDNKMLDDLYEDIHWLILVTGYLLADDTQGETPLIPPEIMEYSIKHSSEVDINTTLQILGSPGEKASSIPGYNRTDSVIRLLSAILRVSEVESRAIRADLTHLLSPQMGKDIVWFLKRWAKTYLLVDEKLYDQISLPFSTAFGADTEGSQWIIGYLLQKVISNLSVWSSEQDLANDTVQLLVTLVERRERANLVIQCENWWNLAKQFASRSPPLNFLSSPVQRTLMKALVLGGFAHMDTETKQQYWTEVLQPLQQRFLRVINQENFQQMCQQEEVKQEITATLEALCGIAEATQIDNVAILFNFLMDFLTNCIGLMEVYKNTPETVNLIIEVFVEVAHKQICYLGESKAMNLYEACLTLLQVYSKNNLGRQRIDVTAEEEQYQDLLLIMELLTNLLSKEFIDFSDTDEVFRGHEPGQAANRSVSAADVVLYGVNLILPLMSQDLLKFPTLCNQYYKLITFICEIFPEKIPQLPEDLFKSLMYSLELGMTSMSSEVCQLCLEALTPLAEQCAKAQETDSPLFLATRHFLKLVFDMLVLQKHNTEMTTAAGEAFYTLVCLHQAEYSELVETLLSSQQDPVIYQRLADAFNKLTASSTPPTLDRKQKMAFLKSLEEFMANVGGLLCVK
UniProt Q96QU8, sequence (Q96QU8 whole entry, looked up): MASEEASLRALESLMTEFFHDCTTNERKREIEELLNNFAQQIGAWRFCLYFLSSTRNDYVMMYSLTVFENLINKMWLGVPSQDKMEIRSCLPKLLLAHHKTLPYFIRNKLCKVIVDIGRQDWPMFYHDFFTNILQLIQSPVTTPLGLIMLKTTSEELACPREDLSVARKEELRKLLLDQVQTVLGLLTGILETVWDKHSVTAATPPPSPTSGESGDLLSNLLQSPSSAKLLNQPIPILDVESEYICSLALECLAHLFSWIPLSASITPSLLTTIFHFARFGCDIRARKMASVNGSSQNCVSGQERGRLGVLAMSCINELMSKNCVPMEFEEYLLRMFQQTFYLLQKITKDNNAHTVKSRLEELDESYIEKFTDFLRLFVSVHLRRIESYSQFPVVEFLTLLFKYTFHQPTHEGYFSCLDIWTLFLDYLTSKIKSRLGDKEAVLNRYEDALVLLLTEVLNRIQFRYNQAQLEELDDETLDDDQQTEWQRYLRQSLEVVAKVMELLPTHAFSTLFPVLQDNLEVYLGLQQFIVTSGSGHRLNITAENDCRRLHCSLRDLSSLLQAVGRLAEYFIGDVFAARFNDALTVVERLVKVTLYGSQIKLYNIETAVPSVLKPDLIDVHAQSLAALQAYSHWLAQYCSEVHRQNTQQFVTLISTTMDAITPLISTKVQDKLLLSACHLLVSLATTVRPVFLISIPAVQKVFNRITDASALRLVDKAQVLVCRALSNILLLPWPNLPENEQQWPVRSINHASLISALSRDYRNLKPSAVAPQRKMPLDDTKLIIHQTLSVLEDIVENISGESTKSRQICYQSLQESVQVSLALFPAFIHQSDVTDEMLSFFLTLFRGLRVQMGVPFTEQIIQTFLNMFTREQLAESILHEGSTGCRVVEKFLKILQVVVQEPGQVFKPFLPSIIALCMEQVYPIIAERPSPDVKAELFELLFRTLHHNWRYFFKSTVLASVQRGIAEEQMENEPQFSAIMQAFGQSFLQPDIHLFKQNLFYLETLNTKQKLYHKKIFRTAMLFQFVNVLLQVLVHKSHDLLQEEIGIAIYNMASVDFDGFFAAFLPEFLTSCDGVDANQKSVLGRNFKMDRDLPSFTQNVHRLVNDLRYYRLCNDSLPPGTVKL
UniProt Q96K21, sequence (Q96K21 whole entry, looked up): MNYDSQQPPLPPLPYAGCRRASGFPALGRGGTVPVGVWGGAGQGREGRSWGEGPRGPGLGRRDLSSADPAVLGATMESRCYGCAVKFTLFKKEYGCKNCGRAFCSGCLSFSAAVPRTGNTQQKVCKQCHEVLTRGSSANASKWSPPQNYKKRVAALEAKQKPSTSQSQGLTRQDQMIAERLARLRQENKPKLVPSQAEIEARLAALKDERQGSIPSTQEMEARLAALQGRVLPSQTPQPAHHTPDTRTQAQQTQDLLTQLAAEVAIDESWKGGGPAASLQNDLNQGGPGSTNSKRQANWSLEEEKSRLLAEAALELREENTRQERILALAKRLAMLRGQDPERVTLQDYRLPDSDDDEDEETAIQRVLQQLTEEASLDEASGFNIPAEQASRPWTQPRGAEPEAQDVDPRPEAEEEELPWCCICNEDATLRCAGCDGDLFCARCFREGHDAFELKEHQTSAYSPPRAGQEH
UniProt P61981, sequence (P61981 whole entry, looked up): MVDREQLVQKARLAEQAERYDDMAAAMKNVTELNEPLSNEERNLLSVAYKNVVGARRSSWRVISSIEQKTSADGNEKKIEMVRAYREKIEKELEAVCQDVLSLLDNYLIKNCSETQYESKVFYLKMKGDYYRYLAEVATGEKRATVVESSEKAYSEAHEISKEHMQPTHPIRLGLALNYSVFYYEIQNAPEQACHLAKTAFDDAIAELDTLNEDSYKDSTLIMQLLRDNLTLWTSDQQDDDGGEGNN

Target	probe-labelled cysteine peptide fold change (compound 10; 10 µM)	probe-labelled cysteine peptide fold change (compound 10; 50 µM)	probe-labelled cysteine peptide fold change ([1]; 10 µM)	probe-labelled cysteine peptide fold change ([1]; 50 µM)
ZNHIT6_Q9NWK9_171_FVGQCIK (UniProt Q9NWK9)	-0.528	-0.0997	–	–
ZFAND2B_Q8WV99_134_HRHPLDHDCSGEGHPTSR (UniProt Q8WV99)	-0.148	0.178	–	–
ZNF562_Q6V9R5_17_EPICPFEEK<|>ZNF561_Q8N587_17_EPICPFEEK (UniProt Q8N587+Q6V9R5)	-0.186	-1.08	–	–
YAE1_Q9NRH1_143_SITPPSHVVDLLDSIEDMDLCHVVPAEK (UniProt Q9NRH1)	-0.335	0.0421	–	–
WDR82_Q6UXN9_195_TCEWTGLK (UniProt Q6UXN9)	-0.0459	0.418	–	–
AGGF1_Q8N302_494_CDPYVLEHGDEVK (UniProt Q8N302)	–	–	0.0808	0.0697
ZNF483_Q8TF39_392_IHLGDRSQKCSK (UniProt Q8TF39)	-0.0771	-0.64	–	–
AARS_P49588_184+187_DNFWEMGDTGPCGPCSEIHYDR (UniProt P49588)	–	–	0.105	-0.0756
WRN_Q14191_1367_HGPDSGLQPSCDVNK (UniProt Q14191)	-0.126	-0.11	–	–
WDFY4_Q6ZS81_2226_TEDFVSCIENYR (UniProt Q6ZS81)	-0.17	-0.159	–	–
YTHDC2_Q9H6S0_788_LLAPVNCPIADFLMK (UniProt Q9H6S0)	-0.0326	-0.072	–	–
ACTL6A_O96019_152_LTELMFEHYNIPAFFLCK (UniProt O96019)	–	–	-0.0461	0.0154
XIAP_P98170_213_NWEPCDR (UniProt P98170)	-0.0911	-0.654	–	–
WNK1_Q9H4A3_1135_VVECQLETHNRK (UniProt Q9H4A3)	0.208	0.14	–	–
ADAM15_Q13444_409_ALLDGMGSCLFER (UniProt Q13444)	–	–	-0.145	0.146
WDFY4_Q6ZS81_88_AWEHSVGIICFPSLQR (UniProt Q6ZS81)	-0.23	0.423	–	–
A6NIZ1_A6NIZ1_118_VKDTDDVPMILVGNKCDLEDER<|>RAP1B_P61224_118_VKDTDDVPMILVGNKCDLEDER (UniProt P61224+A6NIZ1)	–	–	-0.583	-0.426
WDR5_P61964_205_IWDTASGQCLK (UniProt P61964)	0.16	0.0228	–	–
ZNF787_Q6DD87_350_IHAVGAPSVCSSCGQSYYR (UniProt Q6DD87)	-0.238	-0.311	–	–
ZMYND11_Q15326_126_CLSDEFR (UniProt Q15326)	-0.00978	0.0128	–	–

Target	probe-labelled cysteine peptide fold change (compound 10; 10 µM)	probe-labelled cysteine peptide fold change (compound 10; 50 µM)	probe-labelled cysteine peptide fold change ([1]; 10 µM)	probe-labelled cysteine peptide fold change ([1]; 50 µM)
ZFYVE19_Q96K21_435_CAGCDGDLFCAR (UniProt Q96K21)	0.0027	-0.124	–	–
ZNF592_Q92610_592_IHVPASGYCCLECGDAFALEK (UniProt Q92610)	-0.0351	-0.192	–	–
ZBTB7A_O95365_490_DGCNGVPSR (UniProt O95365)	0.000157	-0.0775	–	–
ZNF516_Q92618_165_KGAEGSACAPGEAK (UniProt Q92618)	0.0165	-0.317	–	–
XPO4_Q9C0E2_723_ANLVIQCENWWNLAK (UniProt Q9C0E2)	0.102	-0.0501	–	–
YY1_P25490_390_IHTGDRPYVCPFDGCNK (UniProt P25490)	0.136	0.715	–	–
ZNF76_P36508_292_THTGERPYTCPEPHCGR (UniProt P36508)	0.0197	-0.0549	–	–
YWHAG_P61981_194_LGLALNYSVFYYEIQNAPEQACHLAK (UniProt P61981)	0.0292	0.41	–	–
ZER1_Q7Z7L7_337_RPLQFLGLFENSLCR (UniProt Q7Z7L7)	-0.124	-0.0583	–	–
ZNF638_Q14966_688_EQSLHYGSVLLITELPEDGCTEEDVR (UniProt Q14966)	0.0192	0.11	–	–
ZMYM2_Q9UBW7_612_LYNFCNSSCVAK (UniProt Q9UBW7)	-0.192	-1.33	–	–
ZBTB14_O43829_391_PFVCGSCTK (UniProt O43829)	0.104	-0.263	–	–
WDR55_Q9H6Y2_5_TCEERPAEDGSDEEDPDSMEAPTR (UniProt Q9H6Y2)	-0.668	-1.19	–	–
YWHAZ_P63104_94_DICNDVLSLLEK (UniProt P63104)	0.233	0.309	–	–
ZZEF1_O43149_728_DTEESVCGATLLLR (UniProt O43149)	-0.0306	-0.17	–	–
ZNF687_Q8N1G0_91_NTVCPEQSEALAGGSAGDGAQAAGVTK (UniProt Q8N1G0)	-0.392	-0.0527	–	–
ZMYM4_Q5VZL5_1499_SCVPNSPMWYSTFPIDPGTLDTMLTR (UniProt Q5VZL5)	-0.668	-0.33	–	–
XPO6_Q96QU8_324_NCVPMEFEEYLLR (UniProt Q96QU8)	-0.0141	0.145	–	–
XXYLT1_Q8NBI6_386_IYHGNCNTPIPED (UniProt Q8NBI6)	-0.00561	-0.0309	–	–
ZRANB2_O95218_20_CGNVNFAR (UniProt O95218)	-0.0495	-0.314	–	–
